Measured values published in PubChem BioAssay (NCATS).
Inconclusive results are not listed. Activity calls are given as the source filed them. The call rests on the fitted dose curve; in most records, active means well fitted cell-killing curve with a large enough effect; inconclusive means small, poorly fitted or top-dose-only effect, or effect the other way; inactive means flat fitted curve, though single readings scatter.

Experiments:
Assay in all cases: Primary qHTS to identify gynecologic anti-cancer compounds using libraries of approved drugs and bioactive compounds (AID 1345084); further: nearly all actives have a fitted effect of over 55% in size
Settings in all cases: Gynecologic cancer cell panel viability, ATPlite luminescence, 48 h; series mostly up to 57.5 µM
OV90 = system: OV90
Method in brief: (§1)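 Five-point cytotoxicity, 48 h drug exposure at 37 C, 5% CO2, on cells seeded 16 h beforehand. ATP content read by ATPlite luminescence.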

PA-1 = system: PA-1
Method in brief: as §1

SKOV3 = system: SKOV3
Method in brief: as §1

Tov-21-G = system: Tov-21-G
Method in brief: as §1

Tov112D = system: Tov112D
Method in brief: as §1
On the % scale 0 is the no-effect control and ±100 the full control effect.

C=C(C)C1CC[C@]2(C(=O)O)CC[C@]3(C(=O)O)[C@H](CCC4[C@@]5(C)CC[C@H](O)C(C)(C)C5CC[C@]43C)C12 (stereo not given in full)
inactive: Potency (OV90) | Potency (PA-1) | Potency (SKOV3) | Potency (Tov-21-G) | Potency (Tov112D)

COC1C(CO)OC(n2cnc3c(=O)[nH]cnc32)C1O (stereo not given)
inactive: Potency (OV90) | Potency (PA-1) | Potency (SKOV3) | Potency (Tov-21-G) | Potency (Tov112D)

COc1c2c(c(C)c3c1C(=O)OC3)OC1(C)CC(O)C34OC(OC)(OC3(C)C)C(O)CC4(C)C1C2 (stereo not given)
inactive: Potency (OV90) | Potency (PA-1) | Potency (SKOV3) | Potency (Tov-21-G) | Potency (Tov112D)

CC1(C)C2CC=C(COC3OC(COC4OCC(O)(CO)C4O)C(O)C(O)C3O)C1C2 (stereo not given)
inactive: Potency (OV90) | Potency (PA-1) | Potency (SKOV3) | Potency (Tov-21-G) | Potency (Tov112D)

COc1cc2c(cc1OC)CC(=O)N(CCCNC[C@H]1Cc3cc(OC)c(OC)cc31)CC2
inactive: Potency (OV90) | Potency (PA-1) | Potency (SKOV3) | Potency (Tov-21-G) | Potency (Tov112D)

C=C[C@H]1[C@H](O[C@@H]2O[C@H](CO)[C@@H](O)[C@H](O)[C@H]2O)OC=C(C(=O)OC)[C@H]1C/C=C(/C=O)[C@@H]1C(C(=O)OC)=CO[C@@H](O[C@@H]2O[C@H](CO)[C@@H](O)[C@H](O)[C@H]2O)[C@@H]1C=C
inactive: Potency (OV90) | Potency (PA-1) | Potency (SKOV3) | Potency (Tov-21-G) | Potency (Tov112D)

COC1CC(OC2CCC3(C)C(=CCC4C3C(OC(C)=O)C(OC(=O)/C=C/c3ccccc3)C3(C)C(C(C)O)CCC43O)C2)OC(C)C1OC1CC(OC)C(OC2OC(C)C(OC3OC(CO)C(O)C(O)C3O)C(OC)C2O)C(C)O1 (stereo not given)
inactive: activity change, negative = cytotoxicity (OV90) -2.22% [at 6.55 µM] | activity change, negative = cytotoxicity (PA-1) -0.704% [at 6.55 µM] | activity change, negative = cytotoxicity (SKOV3) -8.31% [at 6.55 µM] | activity change, negative = cytotoxicity (Tov-21-G) 9.97% [at 6.55 µM] | activity change, negative = cytotoxicity (Tov112D) 2.28% [at 6.55 µM]

CC(C)=CCC[C@](C)(O[C@@H]1O[C@H](CO)[C@@H](O)[C@H](O)[C@H]1O)[C@H]1CC[C@]2(C)[C@@H]1[C@H](O)CC1[C@@]3(C)CC[C@H](O)C(C)(C)C3[C@@H](O[C@@H]3O[C@H](CO)[C@@H](O)[C@H](O)[C@H]3O)C[C@]12C (stereo not given in full)
inactive: Potency (OV90) | Potency (PA-1) | Potency (SKOV3) | Potency (Tov-21-G) | Potency (Tov112D)

CC/C=C\[C@H](O)[C@H](O)C1=C(C)C(=O)[C@]2(O1)C(=O)N[C@@](OC)(C(=O)c1ccccc1)[C@@H]2O
inactive: Potency (OV90) | Potency (PA-1) | Potency (SKOV3) | Potency (Tov-21-G) | Potency (Tov112D)

COc1c2c(c(CO)c3c1C(=O)OC3)OC1(C)CCC3(O)C(C)(C)OC(=O)CCC3(C)C1C2 (stereo not given)
inactive: Potency (OV90) | Potency (PA-1) | Potency (SKOV3) | Potency (Tov-21-G) | Potency (Tov112D)

CC1=C(C(=O)OCc2ccccc2)C(c2ccc(-c3ccccc3)cc2)NC(=O)N1CCCCCC(=O)O (stereo not given)
inactive: Potency (OV90) | Potency (PA-1) | Potency (SKOV3) | Potency (Tov-21-G) | Potency (Tov112D)

CC(=O)N[C@@H](CCCCN)C(=O)N(C)[C@@H](CC(C)C)C(=O)N[C@H](C(=O)N(C)[C@@H](Cc1ccccc1)C(=O)N[C@H](Cc1ccccc1)C(N)=O)C(C)C
inactive: activity change, negative = cytotoxicity (OV90) -1.74% [at 6.55 µM] | activity change, negative = cytotoxicity (PA-1) 7.96% [at 6.55 µM] | activity change, negative = cytotoxicity (SKOV3) 0% [at 6.55 µM] | activity change, negative = cytotoxicity (Tov-21-G) 3.25% [at 6.55 µM] | activity change, negative = cytotoxicity (Tov112D) 6.63% [at 6.55 µM]

CC1(O)CC(O)C2(O)C=COC(O[C@@H]3O[C@H](CO)[C@@H](O)[C@H](O)[C@H]3O)C12 (stereo not given in full)
inactive: Potency (OV90) | Potency (PA-1) | Potency (SKOV3) | Potency (Tov-21-G) | Potency (Tov112D)

C=C(C(=O)O)C1CCC2(C)CCCC(C)(O)C2C1 (stereo not given)
inactive: Potency (OV90) | Potency (PA-1) | Potency (SKOV3) | Potency (Tov-21-G) | Potency (Tov112D)

COC(=O)CC(O)C1OC(c2ccccc2)C(O)C1O (stereo not given)
inactive: Potency (OV90) | Potency (PA-1) | Potency (SKOV3) | Potency (Tov-21-G) | Potency (Tov112D)

C[C@@H]1CC[C@]2(C(=O)O[C@@H]3O[C@H](CO)[C@@H](O)[C@H](O)[C@H]3O)CC[C@]3(C)C(=CCC4[C@@]5(C)C[C@@H](O)[C@H](O)[C@@](C)(C(=O)O[C@H]6[C@H](O)C[C@@]7(C)C(CC[C@]8(C)C7CC=C7[C@H]9[C@](C(=O)O[C@@H]%10O[C@H](CO)[C@@H](O)[C@H](O)[C@H]%10O)(CC[C@@H](C)[C@@]9(C)O)CC[C@]78C)[C@@]6(CO)C(=O)O)C5CC[C@]43C)[C@@H]2[C@]1(C)O (stereo not given in full)
inactive: activity change, negative = cytotoxicity (OV90) -0.495% [at 6.55 µM] | activity change, negative = cytotoxicity (PA-1) 8.04% [at 6.55 µM] | activity change, negative = cytotoxicity (SKOV3) 17.7% [at 6.55 µM] | activity change, negative = cytotoxicity (Tov-21-G) 0.548% [at 6.55 µM] | activity change, negative = cytotoxicity (Tov112D) 3.01% [at 6.55 µM]
